About 79,000 compounds went through this panel and 15% of them were active in at least one assay; those are over-represented in the sample as a whole. Unmarked numbers belong to inactive results. Active and inactive are the calls of the source. No stated cut-off is given here; in the data, active means growth inhibition above about 70%; inactive means the rest.
Columns and labels:
[1] = NCI Yeast Anticancer Drug Screen. Data for the rad50 strain (AID 155);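 further: 0% = growth of vehicle-only cultures of the same strain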; conditions: S. cerevisiae rad50 strain growth inhibition, active compounds read high
Procedure, shortened: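 Yeast carrying a defined DNA repair defect were exposed to test compounds, and growth was compared with vehicle-treated controls to give percent inhibition.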

[2] = NCI Yeast Anticancer Drug Screen. Data for the mec2-1 strain (AID 157); conditions: S. cerevisiae mec2-1 strain, active compounds read high
Procedure, shortened: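 Readout is yeast growth inhibition, normalised to vehicle-treated controls, in the mec2-1 strain exposed to compound.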

[3] = NCI Yeast Anticancer Drug Screen. Data for the sgs1 mgt1 strain (AID 161);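 further: 0% = growth of cultures given vehicle only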; conditions: S. cerevisiae sgs1 mgt1 strain, active compounds read high
Procedure, shortened: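 This yeast growth screen uses a strain with defined DNA-repair lesions; compound-treated growth is compared with vehicle-treated growth.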

[4] = NCI Yeast Anticancer Drug Screen. Data for the cln2 rad14 strain (AID 165);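 further: 0% = growth equal to vehicle treated cultures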; conditions: S. cerevisiae cln2 rad14 strain, active compounds read high
Procedure, shortened: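 Relative to vehicle controls, growth inhibition of compound-treated cln2 rad14 yeast was recorded.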

[5] = NCI Yeast Anticancer Drug Screen. Data for the bub3 strain (AID 167); conditions: S. cerevisiae bub3 mutant strain, active compounds read high
Procedure, shortened: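 Compounds were applied to a genetically altered yeast strain carrying a cell-cycle control defect. Growth inhibition was scored against vehicle-treated controls.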

[6] = NCI Yeast Anticancer Drug Screen. Data for the mlh1 rad18 strain (AID 175); conditions: S. cerevisiae mlh1 rad18 strain growth inhibition, active compounds read high
Procedure, shortened: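 Test agents were incubated with a yeast strain of defined genotype (DNA damage repair defect). Inhibition of growth was derived by comparison with vehicle-exposed cultures.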

[7] = at 5.0 µM (retest, dose inferred, filed as 0.5)
[8] = at 50.0 µM (retest, dose inferred, filed as 5.0)

Row | Compound | growth inhibition [1, 7] | growth inhibition [1, 8] | growth inhibition ([1]; at 50.0 µM) | growth inhibition [2, 7] | growth inhibition [2, 8] | growth inhibition ([2]; at 50.0 µM) | growth inhibition [3, 7] | growth inhibition [3, 8] | growth inhibition ([3]; at 50.0 µM) | growth inhibition [4, 7] | growth inhibition [4, 8] | growth inhibition ([4]; at 50.0 µM) | growth inhibition [5, 7] | growth inhibition [5, 8] | growth inhibition ([5]; at 50.0 µM) | growth inhibition [6, 7] | growth inhibition [6, 8] | growth inhibition ([6]; at 50.0 µM)
1 | CC(=O)Nc1ccc(-c2nnc(SCC(=O)Nc3ccc(Cl)cc3Cl)o2)cc1 | 1% | 30% | 89.4% (active) | -4% | 10% | 97.4% (active) | 2% | 8% | 94.9% (active) | 8% | 29% | 86.4% (active) | -3% | 22% | 97.7% (active) | 7% | 28% | 94.7% (active)
2 | CCOC(=O)C(=Cn1c(=S)[nH]c2ccc([N+](=O)[O-])cc21)C(=O)OCC | 33% | 53% | -36.2% | 17% | 22% | -35.2% | 33% | 41% | 0.75% | 20% | 25% | 13.9% | 26% | 29% | -37.2% | 33% | 46% | -40.2%
3 | OC(c1cc(-c2ccc(Cl)c(Cl)c2)nc2ccccc12)C1CCCCN1 (configuration not stated) | 95% (active) | 70% (active) | 38.2% | 100% (active) | 12% | 32.8% | 84% (active) | 77% (active) | 9.85% | 99% (active) | 29% | -14.2% | 99% (active) | 61% | 66.3% | 99% (active) | 92% (active) | 88.5% (active)
4 | Nc1nnc(CCC(=O)Nc2ccccc2Cl)o1 | -2% | -5% | -1.3% | 0% | 4% | 79.5% (active) | -6% | -2% | 98.5% (active) | 7% | 9% | 98.2% (active) | 1% | 2% | 98.8% (active) | -5% | 2% | 98.5% (active)
5 | O=C1/C(=C/c2cccc([N+](=O)[O-])c2)Sc2scc(-c3ccc([N+](=O)[O-])cc3)[n+]21 | 7% | 97% (active) | 85.2% (active) | -3% | 98% (active) | 62% | 6% | 97% (active) | 94.9% (active) | -15% | 97% (active) | 59.1% | -18% | 98% (active) | 93.1% (active) | 11% | 97% (active) | 93.8% (active)
6 | O=c1ccc([N+](=O)[O-])c[nH]1.[Ag] | 98% (active) | 98% (active) | 99.5% (active) | 99% (active) | 99% (active) | 99.3% (active) | 99% (active) | 98% (active) | 99.1% (active) | 98% (active) | 100% (active) | 98.2% (active) | 98% (active) | 98% (active) | 98.3% (active) | 98% (active) | 97% (active) | 99% (active)
7 | C/C(=N/O)C1CC(CCC2([N+](=O)[O-])CCC(C)(O)C(/C(C)=N/O)C2)([N+](=O)[O-])CCC1(C)O (configuration not stated) | 0% | -8% | 12.7% | 3% | -1% | 11.3% | -1% | -4% | -7.15% | 5% | -12% | 15.3% | 3% | -2% | 90.5% (active) | 1% | 0% | 19.9%
8 | CCCCC(CC)C(O)C(=O)O (configuration not stated) | 2% | 30% | 46.8% | -1% | 27% | 45.7% | 4% | 4% | 40.4% | 6% | 32% | 26.6% | 1% | 26% | 33.9% | -2% | 31% | 54.4%
9 | CCc1ccc(C(=O)O)cc1 | -2% | -2% | 2.7% | -2% | -2% | -11.9% | -1% | 0% | -1.1% | -5% | -17% | 76.7% (active) | -6% | 2% | -15.2% | -5% | -3% | 10%
10 | CCOC(=O)c1cn(CC)c2cc(-n3cccc3)ccc2c1=O | -3% | 28% | 31.4% | -1% | 21% | 20.6% | -2% | 39% | 56.4% | -2% | 17% | 22.2% | 0% | 27% | 33.5% | 1% | 50% | 47.2%
11 | O=c1c2c3c(sc2nc2n1N=C(c1ccc(Br)cc1)CS2)CCCC3 | 1% | -11% | 21.2% | -3% | -11% | -0.4% | -5% | -1% | -22.8% | 17% | 10% | -32.2% | 11% | -10% | -24.5% | -10% | -6% | -25.4%
12 | CC1CCCC(CCN(C)CCC2CCCCC2)CC1 (configuration not stated) | 21% | 98% (active) | 99.3% (active) | 9% | 99% (active) | 99.2% (active) | 35% | 99% (active) | 99.4% (active) | 21% | 97% (active) | 99.1% (active) | 7% | 79% (active) | 99% (active) | 45% | 98% (active) | 99.1% (active)
13 | CC(=O)N1c2ccccc2Sc2ccc3ccc(C(=O)CCl)cc3c21 | 81% (active) | 97% (active) | 87.2% (active) | 83% (active) | 98% (active) | 90.5% (active) | 92% (active) | 98% (active) | 89.9% (active) | 70% (active) | 97% (active) | 88.3% (active) | 93% (active) | 97% (active) | 89.2% (active) | 65% | 97% (active) | 87.8% (active)
14 | CS(=O)(=O)OCC(COS(C)(=O)=O)C(c1ccccc1)c1ccccc1Br (configuration not stated) | 12% | 34% | 28.4% | 7% | 29% | 36% | 14% | 47% | 37.1% | 16% | 44% | 13.1% | -1% | 16% | 5.4% | 7% | 51% | 56.2%
15 | COc1ccc(C2CC(c3sc(Nc4ccc(C)cc4)nc3C)=NN2)cc1 (configuration not stated) | -1% | 20% | 80.3% (active) | -33% | 60% | 62% | -2% | 16% | 71.4% (active) | -1% | 38% | 69.1% | -4% | 32% | 12.2% | -2% | 31% | 59.9%
16 | O=C(N/N=C/c1cc(Cl)cc(Cl)c1O)c1ccccc1 | 39% | 22% | 69.9% | 41% | 36% | 57.5% | 55% | 48% | 69.6% | 14% | 1% | 33.6% | 46% | 30% | 71.6% (active) | 45% | 40% | 69.8%
17 | Oc1ccccc1C1C=C(c2ccccc2)NC(N2CCCCC2)=C1c1nc2ccccc2[nH]1 (configuration not stated) | -9% | -11% | 18.1% | -9% | -13% | -5.15% | -9% | -10% | 5.05% | -22% | -14% | 40% | -13% | 6% | 29.4% | 2% | -2% | 9.4%
18 | CCC(C)(O)C#Cc1ccc(C)nc1 (configuration not stated) | 2% | 6% | 16.1% | 0% | 3% | 9.4% | -2% | 2% | 7.7% | 0% | -1% | 14.5% | 1% | -1% | 13.8% | -12% | 4% | 0.4%
19 | COc1ccc2cc(Br)ccc2c1 | 4% | -25% | 10.3% | 6% | -2% | 5.1% | 2% | 1% | 9.85% | 8% | -2% | -10.4% | 32% | 6% | -0.55% | 4% | -2% | 17.2%
